# Experimental data published in PubChem BioAssay.
# Active and inactive are the calls of the source.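 How the source made its calls, unless noted: active means compounds giving at least 50% inhibition in the cell-based MKP-3 phosphatase rescue imaging test; inactive means the rest.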
# Experiments:
# [1] = inhibitors of TNFa-induced NFkB p65 translocation, primary screen, imaging, HUVEC, MLSMR starter and 10KST1 sets (AID 438;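 active means inhibition above 20% together with a positive visual image hit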;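 further: compound added about 3h40 before a 20 min TNFalpha stimulation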;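 on inhibition: signal is the nuclear over cytoplasmic p65 intensity ratio per well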); conditions: HUVEC TNFa-induced p65 nuclear translocation; cell count: measured here: nuclei count (cytotoxicity indicator), at 2.08 µM unless noted; inhibition: at 2 µM, stronger effect = higher value unless noted
# [2] = reduction of polyQ htt aggregates in cells – imaging, exon1htt(103Q)mCFP cells, high-content imaging, primary screen (AID 483;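 active means visual image review flags a hit and inhibition of aggregation exceeds 20%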;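 further: compound exposure lasted 3 days before fixation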;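 on nuclei count: percent of the per-plate median nuclei count of sample wells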); conditions: exon1htt(103Q)mCFP cell line, aggregate imaging, at 2 µM; inhibition of aggregation: stronger effect = higher value; nuclei count: measured here: cell count, toxicity
# [3] = endothelial E-selectin expression blockers – imaging, HUVEC, immunofluorescence, MLSMR starter and 10KST1 sets, primary screen (AID 487;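 active means visually confirmed hit in the image check and inhibition above 20%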;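 on inhibition: signal is fraction of cell area covered by stained E-selectin grains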;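 on nuclei count: 100% = median nuclei count of all wells on the same plate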); conditions: HUVEC TNFalpha-induced E-selectin immunofluorescence imaging, at 2 µM; inhibition: stronger effect = higher value; nuclei count: measured here: cell number, toxicity
# [4] = Primary imaging screen for DUSP6 inhibitors that restore phospho-Erk in transfected HeLa cells, chemical complementation (AID 609); conditions: HeLa MKP-3 transfected, phospho-Erk imaging KS statistic, at 10 µM;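 on inhibition: phospho-Erk level distribution per well compared with pooled transfected vehicle control wells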
# [5] = target: Dual specificity protein phosphatase 6 (Homo sapiens) (UniProt Q16828); experiment: as above; conditions: HeLa MKP-3 transfected, phospho-Erk imaging KS statistic, at 10 µM, stronger effect = higher value
# Dual specificity protein phosphatase 6 (Homo sapiens), sequence (Q16828 whole entry, looked up): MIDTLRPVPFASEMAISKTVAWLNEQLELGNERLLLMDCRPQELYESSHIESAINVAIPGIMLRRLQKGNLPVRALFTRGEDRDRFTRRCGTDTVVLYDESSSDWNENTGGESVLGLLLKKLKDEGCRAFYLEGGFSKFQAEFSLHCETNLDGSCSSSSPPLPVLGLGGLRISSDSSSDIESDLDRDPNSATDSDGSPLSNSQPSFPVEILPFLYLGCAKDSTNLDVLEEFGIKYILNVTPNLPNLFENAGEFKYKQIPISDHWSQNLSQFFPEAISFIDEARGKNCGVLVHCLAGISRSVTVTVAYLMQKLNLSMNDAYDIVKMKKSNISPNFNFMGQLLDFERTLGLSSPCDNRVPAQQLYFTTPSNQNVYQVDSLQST
# [6] = target: Voltage-gated potassium channel subunit beta-2 (Rattus norvegicus) (UniProt P62483); experiment: inhibitors of rat Kvbeta2 reductase activity – biochemical, NADPH fluorescence, primary screen (AID 622;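 active means fluorescence slope higher than the sample average by over 3 SD, cut at about -0.22 in these data, passing the limit was not always enough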;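 further: slope of raw intensity against log time taken from 70 to 1610 s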); conditions: recombinant KvBeta, 4-cyanobenzaldehyde reduction, at 10 µM, stronger effect = higher value
# Voltage-gated potassium channel subunit beta-2 (Rattus norvegicus), sequence (P62483 whole entry, looked up): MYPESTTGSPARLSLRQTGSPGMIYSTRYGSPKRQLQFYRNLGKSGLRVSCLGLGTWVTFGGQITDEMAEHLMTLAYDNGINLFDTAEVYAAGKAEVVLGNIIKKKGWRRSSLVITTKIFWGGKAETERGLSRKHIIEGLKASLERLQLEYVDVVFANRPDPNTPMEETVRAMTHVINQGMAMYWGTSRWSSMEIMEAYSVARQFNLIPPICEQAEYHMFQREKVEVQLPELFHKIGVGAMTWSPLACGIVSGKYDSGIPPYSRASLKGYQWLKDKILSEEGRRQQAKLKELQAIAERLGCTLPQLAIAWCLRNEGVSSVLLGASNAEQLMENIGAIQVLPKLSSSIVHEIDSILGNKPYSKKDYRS
# [7] = target: Voltage-gated potassium channel subunit beta-2 (Rattus norvegicus) (UniProt P62483); experiment: enhancers of rat Kvbeta2 NADPH turnover – biochemical, NADPH fluorescence, primary screen (AID 623;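 active means NADPH fluorescence slope more negative than the mean of all samples by about 3 SD, 99.7% confidence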;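 further: fluorescence intensity change per second fitted from 20 to 320 s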); conditions: Recombinant KvBeta, NADPH fluorescence decrease slope, 10 min; at 10 µM; stronger effect = lower value
# [8] = target: Alpha-2C adrenergic receptor (Homo sapiens) (UniProt P18825); experiment: compounds altering alpha2C-coupled GIRK flux – cell-based, HEK293 alpha2C/GIRK1/2, thallium flux, primary screen (AID 624;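 active means fluorescence slope after compound addition differing from the mean of all screened samples at 99.7% confidence, in either direction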;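 further: slope of fluorescence ratio to pre-addition baseline per second over 15 to 24 s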); conditions: thallium flux BTC fluorescence, at 10 µM, actives lie on both sides
# Alpha-2C adrenergic receptor (Homo sapiens), sequence (P18825 whole entry, looked up): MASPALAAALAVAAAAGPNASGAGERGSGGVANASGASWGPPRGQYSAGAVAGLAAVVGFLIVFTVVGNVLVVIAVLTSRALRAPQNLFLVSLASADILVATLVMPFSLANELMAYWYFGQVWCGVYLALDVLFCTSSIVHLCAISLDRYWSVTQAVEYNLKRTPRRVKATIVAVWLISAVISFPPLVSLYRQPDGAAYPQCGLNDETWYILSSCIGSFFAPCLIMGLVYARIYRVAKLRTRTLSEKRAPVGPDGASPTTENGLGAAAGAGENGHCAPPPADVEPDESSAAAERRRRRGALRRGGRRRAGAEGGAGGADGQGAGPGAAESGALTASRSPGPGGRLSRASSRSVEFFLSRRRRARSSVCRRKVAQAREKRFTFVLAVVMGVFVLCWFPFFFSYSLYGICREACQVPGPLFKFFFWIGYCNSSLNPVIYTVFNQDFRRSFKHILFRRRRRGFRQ
# [9] = inhibitors of larval lipid processing in zebrafish, primary screen, whole organism, PED6 fluorescence, gall bladder and intestine (AID 686;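 active means a full or partial loss of lipid-probe fluorescence in the fish gall bladder, intestine or both, judged by eye; inactive means no fluorescence loss, or compound toxic to the fish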;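 further: larvae 5 to 7 days old with five fish per well; signal comes from phospholipase A2 cleavage of quenched PED6 carried via bile; overnight exposure to compound and PED6 before scoring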); conditions: Zebrafish larvae PED6 lipid processing, fluorescence scoring
# [10] = loss of swimming-algae plug formation – whole organism, Chlamydomonas reinhardtii, WT vs cilia-less mutant, absorbance, 96-well, primary screen (AID 463189;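 active means inhibition at or above 50% relative to wild type and mutant plate controls; inactive means inhibition below 50%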;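 further: 0% = wild type cc124 cells in DMSO and 100% = ciliumless bld1 mutant cells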); conditions: Chlamydomonas reinhardtii gravitaxis, OD600 absorbance, 2 days; at 10 µM; stronger effect = higher value
# [11] = blockers of RIG-like receptor reporter activation – cell-based, Sendai virus stimulus, luciferase, 10K MLSCN set, TLR/RLR signaling modifier project, primary screen (AID 602276;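 active means inhibition at or above 50% at 10 µM; inactive means inhibition below 50%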;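 further: firefly luciferase from ISG56 promoter only with Renilla not read in this screen; 0% = Sendai virus plus DMSO and 100% = medium plus DMSO without virus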); conditions: HEK293 RL24 IRF3 luciferase reporter, at 10 µM, stronger effect = higher value
# [12] = TLR3 IRF3 reporter activation blockers – cell-based, poly I:C stimulus, luciferase, 10K MLSCN set, primary screen (AID 602277;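 active means inhibition of the reporter signal at or above 50%; inactive means inhibition below 50%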); conditions: HEK293-TLR3 RL24 IRF3 luciferase reporter, at 10 µM, stronger effect = higher value
# [13] = measured here: cell density z-score
# [14] = measured here: nuclear c-Myc green intensity z-score
# [15] = measured here: nuclear pErk red intensity z-score, stronger effect = higher value
SMILES,cell count [1],inhibition [1],inhibition of aggregation [2],nuclei count [2],inhibition [3],nuclei count [3],"z-score [4, 13]","z-score [4, 14]","z-score [4, 15]",inhibition [5],fluorescence slope [6],NADPH fluorescence slope [7],slope [8],outcome [9],inhibition [10],inhibition [11],inhibition [12]
C=C1CC[C@@]2(O)[C@H]3Cc4ccc(O)c5c4[C@@]2(CCN3CC2CC2)[C@H]1O5,527,0.1% (inactive),-9.9% (inactive),99.2%,-20.4% (inactive),109%,0.737,1.29,-0.809,14.6% (inactive),-0.469 (inactive),-4e-05 (inactive),0.00496 (inactive),inactive,-15.6% (inactive),-6.04% (inactive),25% (inactive)
CNCCc1nc(N)n[nH]1,570,-4.9% (inactive),,,-160% (inactive),139%,1.42,-0.447,-0.807,27.8% (inactive),-0.507 (inactive),-4.4e-05 (inactive),0.00445 (inactive),inactive,24% (inactive),,
CN1CCC(OC(=O)C2c3ccccc3Oc3ccccc32)CC1,593,-3.3% (inactive),-33.4% (inactive),104%,-38.4% (inactive),143%,-1.82,0.811,-0.439,-3.5% (inactive),-0.316 (inactive),1.2e-05 (inactive),0.0042 (inactive),inactive,11.4% (inactive),7.89% (inactive),12.3% (inactive)
CCC(COC(=O)c1cc(OC)c(OC)c(OC)c1)(c1ccccc1)N(C)C (stereo unspecified),445,-6.3% (inactive),12.7% (inactive),92.2%,-6.1% (inactive),92.2%,-0.162,0.437,-0.404,3.45% (inactive),-0.498 (inactive),-7.2e-05 (inactive),0.00446 (inactive),inactive,-3.48% (inactive),1.96% (inactive),35% (inactive)
c1ccc(Cn2ccnc2)cc1,630,3.1% (inactive),16.2% (inactive),94.6%,-120% (inactive),130%,1.25,-0.35,1.06,8% (inactive),-0.486 (inactive),3.7e-06 (inactive),0.00411 (inactive),inactive,-7.16% (inactive),20.5% (inactive),27.2% (inactive)
